Data on 31 molecules can be found in PubChem BioAssay.

The first experiment deals with Lefty1. Briefly: Lefty1 binders on small-molecule microarrays, primary screen, biochemical, small-molecule microarray, 635/667 nm fluorescence (AID 1139). The note with it: small-molecule microarray binding, fluorescence 635/667; higher = more signal.
In turn, `O=P(NCC1(CC2(c3ccccc3)CO2)CC1)(c1ccccc1)c1ccccc1` (stereo unspecified) showed a composite z-score of -2.28. Turning to `CCOC(=O)C1=CC[C@@H](c2ccccc2)N(S(=O)(=O)c2ccc(C)cc2)[C@H]1c1ccc(C#N)cc1`, the composite z-score is -0.507. In the case of `COc1cc(NN2C(C(O)c3ccccc3)C=CC3C(=O)N(c4ccccc4)C(=O)C32)cc(OC)c1OC` (stereo unspecified), the composite z-score was found to be 0.879.

With `Cn1c2c(c3ccccc31)C(=O)C1NC2C=CC1(C)C(=O)OCc1ccccc1` (stereo unspecified), the composite z-score was -1.82. Still for that read-out and setting: under `Cc1ccc(S[C@]2(C(=O)NCCN3CCOCC3)CC(=O)N(C3CCCCC3)[C@@H]2c2ccc(CO)cc2)cc1` stands -0.299.

In the case of `COCCOC(=O)N1C(=O)[C@@]2(c3cc(C#CC4=CCCCC4)ccc31)[C@H](c1ccc(OCCO)cc1)N1[C@H](c3ccccc3)[C@H](c3ccccc3)OC(=O)[C@H]1[C@@H]2C(=O)Nc1nc2ccccc2s1`, the composite z-score was determined as 0.982.

In another experiment the test system is wheat germ agglutinin (Triticum aestivum), Alexa647-labelled. The experiment is described as follows: wheat germ agglutinin binders on compound microarrays, profiling panel, artefact control for SMM control-protein annotation, biochemical, small-molecule microarray, 635/667 nm fluorescence (AID 1140).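 Further: score merges 667 nm feature emission with signal to noise over triplicate slides.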 As to conditions: WGA-A647 binding, 635 nm fluorescence, higher = more signal.
In turn, `C[N+](C)(C)CCCCNC(=O)[C@H]1C[C@H]2C(=O)N3CCC[C@H]3C(=O)N2[C@H]1c1ccc(O)cc1` showed a composite z-score of 0.282. The same measure, in the same setting: under `O=S(=O)(NCCCO)c1ccc(Br)cc1` stands 0.54; under `Cc1ccc(S(=O)(=O)N2CC(C(=O)O)=CCC2c2ccccc2)cc1` (stereo unspecified), 0.0972.

The molecule `C=CCOC(=O)[C@H]1[C@@H]2C(=O)O[C@@H](c3ccccc3)[C@@H](c3ccccc3)N2[C@@H](c2ccc(OCCOC(=O)[C@@H]3C[C@@H]4C(=O)NCC(=O)N4[C@@H]3c3ccc(O)cc3)cc2)[C@]12C(=O)Nc1ccc(I)cc12` came in with a composite z-score of 0.763.

The molecule `CC(=O)NCCCC[C@@H]1NC(=O)[C@@H]2C[C@H](C(=O)NCCCCCC[N+](C)(C)C)[C@H](c3cccc(OCCO)c3)N2C1=O` had a composite z-score of 0.548. `C/C=C/[C@H](CCn1cc([C@H](O)c2ccccc2)nn1)[Si](C)(C)c1ccc(OC)cc1` had a composite z-score of -0.777. Turning to `CCCNC(=O)[C@@]1(C)c2ccccc2C(=O)N(Cc2cc(C(F)(F)F)cc(C(F)(F)F)c2)[C@H]1c1ccc(CO)cc1`, the composite z-score came to 0.463. On to `C=C(CCCC)/C(=C/C[C@H](OC(C)=O)c1ccc(CO)o1)c1cc(C(=O)OC)ccc1OC`, for which the composite z-score was 0.789. Consider `C=CCCN(CC#C[C@H]1Oc2ccccc2S(=O)(=O)N2CCC[C@@H]12)S(=O)(=O)c1ccc(C)cc1`, for which the composite z-score was -0.0231. Regarding `CN1C(=O)C2C=CC(C(O)C(c3ccccc3)c3ccccc3)N(Nc3ccccc3)C2C1=O` (stereo unspecified), the composite z-score is 0.889.

The molecule `O=C1OCCC/C=C\[C@H]2OC34C=CCN(CCN5CCOCC5)C(=O)[C@H]3N(CCO)C(=O)[C@@H]4C12` (stereo partly specified) returned a composite z-score of -0.365.

`COCCOC(=O)N1C(=O)[C@@]2(c3cc(C#CC4(O)CCCCCC4)ccc31)[C@H](c1ccc(O)cc1)N1[C@H](c3ccccc3)[C@H](c3ccccc3)OC(=O)[C@H]1[C@@H]2C(=O)N1CCc2cc(OC)c(OC)cc2C1` yielded a composite z-score of 0.663. Consider `COCCn1c(C(=O)N2CCCC2)cc2c1C[C@H]1CN(C(=O)c3ccccc3)[C@@](Cc3ccc(OC)cc3)(C(=O)OC)[C@@H]21`, for which the composite z-score turned out to be 1.06.

On to `Cc1cc(C)c(C(O)C2C=CC3C(=O)NC(=O)C3N2Nc2ccccn2)c(C)c1` (stereo unspecified), for which the composite z-score was 0.994.

On to `CC(c1ccccc1)C(O)C1C=CC2C(=O)N(Cc3ccccc3)C(=O)C2N1n1cnnc1` (stereo unspecified), for which the composite z-score turned out to be 0.532. `O=C(NCC(O)CO)[C@@]1(Cc2ccccc2)N=C(c2ccc(OCCCO)cc2)O[C@H]1c1ccccc1` (stereo partly specified): the composite z-score came to 0.922. Still for that read-out and setting: with `CC(c1ccccc1)C(O)C1C=CC2C(=O)N(c3ccccc3)C(=O)C2N1Nc1ccccc1F` (stereo unspecified) the figure was 0.439; with `C=CC[C@@]1(C(=O)NCc2ccccc2)N=C(c2ccc(OCCCO)cc2)O[C@@H]1c1ccccc1CN=[N+]=[N-]`, 0.888; with `C=CCN1C(=O)[C@]2(Cc3ccccc31)N=C(c1ccc(OCCCO)cc1)O[C@@H]2c1ccccc1`, 0.322. On the same count and under the same terms, under `CCCCC(=O)N(Cc1ccccc1F)[C@@H]1CC(C(=O)NCCO)=C[C@H](Oc2c(I)cc(CO)cc2OC)[C@H]1O` stands 0.736; under `Cc1c(NC(=O)/C(C#N)=C/C=C/c2ccccc2)c(=O)n(-c2ccccc2)n1C`, 0.343; under `CC(C)(C)OC(=O)CC[C@]1(C(=O)NCC(O)CO)N=C(c2ccc(OCCCO)cc2)O[C@H]1c1ccccc1CN=[N+]=[N-]` (stereo partly specified), 0.959. With `CCCC[C@@H]1C[C@H]1[C@@H](NC(=O)c1ccco1)c1ccccc1`, the composite z-score was -0.0439.

`NC(=O)NCC#Cc1ccc2c(c1)[C@]1(C(=O)N2)[C@H](c2ccccc2OCCO)N2[C@H](c3ccccc3)[C@H](c3ccccc3)OC(=O)[C@H]2[C@@H]1C(=O)N1CCCCCCC1` showed a composite z-score of 1.46. `C=C(COC)C(=O)CC[C@H](OC(=O)c1cccnc1)c1ccccc1OCCO` came in with a composite z-score of 0.18.
